Screening results (PubChem BioAssay)
Only a selection was taken, and hits are over-represented in it overall.
Pf Dd2 growth = blocks in vitro growth of P. falciparum Dd2; P. falciparum Dd2 growth, SYBR Green, 72 h; Potency, µM (titrated, usually from 28.9 µM), without a hit: top-dose activity, negative = inhibition, most hits filed as inhibitors; 120,000 compounds, 4.3% hits; AID 1347417; active = well fitted inhibition curve with a large enough effect;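 note: plate controls were DMSO vehicle for no effect and reference drug for full effect; nearly all actives have a fitted effect of over 65% in size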
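Readout: SYBR Green fluorescence, 485 nm excitation, 535 nm emission, after ~16 h lysis at 37C. Before that, Dd2-infected red cells (2.5% hematocrit) grew 72 h with compound, 29 uM top final concentration.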
Active calls of the source: *; i = inactive; [ ] = dose if it differs, or a comment. Potency is the fitted concentration of half-maximal effect.

SMILES	Pf Dd2 growth
COc1cc(-c2onc(C)c2C(=O)NCC2CCCO2)cc(OC)c1OC (stereo not drawn)	-8.0%
CCCS(=O)(=O)N1CC[C@@H](CC(=O)O)[C@@H](CC2=NCCc3cc(OC)ccc32)C1	-14.2%[44.1 µM]
O=Cc1cccc(-c2cncc(C(=O)O)c2)c1	i
CCCNC(=O)CCc1ccnc(N2CCOCC2)c1	15.8%
O=C(N[C@@H]1CCOC[C@H]1OCCO)c1cc(C2CC2)nc2ccccc12	-4.4%
O=C(Nc1ccc(F)cc1)c1ccc(-n2cnnc2)cc1	25.8%
O=C(NC1CCN(c2cc(-c3ccccc3)[nH]n2)C1)c1ccccc1F (stereo not drawn)	5.3%
CCCS(=O)(=O)N1CCC(Cc2nncn2-c2ccccc2)CC1	i
CCC[C@@H]1CN(Cc2cn[nH]n2)C[C@H]1C(=O)O	-7.3%
CCCCN(CCCC)CCCNC(=O)Cn1cc2c(n1)-c1c(oc(C(=O)N3CCCC3)c1C)CC2	11.2µM*
O=C(NCCn1cccc1-c1nc(-c2ccc3c(c2)OCO3)no1)c1ccc(F)cc1	130.7%
O=C(Cn1c(=O)n(Cc2ccc(C(=O)NCc3ccc4c(c3)OCO4)cc2)c(=O)c2ccccc21)Nc1ccccc1F	i
C=CCC(=O)N1CCCC1C(=O)Nc1ccc(-c2cccc(OC)c2)cc1 (stereo not drawn)	-14.1%
COCCNC(=O)[C@@H]1C[C@H](Oc2ccccc2)CN1C(=O)c1cccc(C)c1	9.3%
CCCCn1cc(S(=O)(=O)c2ccc(C)c(C)c2)c(=O)c2cc(F)c(N(CC)CC)cc21	12.6µM*
Cn1c([C@H]2CCN(S(=O)(=O)c3cccc4cccnc34)C2)nc2ccccc21	-6.7%[44.1 µM]
COCc1cn(C[C@H]2C[C@@H](NC(=O)c3cncnc3)[C@H](O)[C@@H]2O)nn1	-1.1%[44.1 µM]
COc1ccc(OC)c(NC(=O)c2ccc3c(SCC(=O)O)c4c(nc3c2)CCCC4)c1	10µM*
CCC1(C(=O)NCc2ccc(N3CCC(C)CC3)cc2)CCCCC(=O)N1 (stereo not drawn)	-4.4%
O=C(NC1CC1)c1ccccc1OC1CN(Cc2cccc(C(F)(F)F)c2)C1	-24.3%
CC(C)(C)c1cc(C[C@H]2CNCC[C@H]2CC(=O)N2CCC(Cc3ccccc3)CC2)no1	7.94µM*
COc1ccc(CNCCC(c2ccc(C)cc2)c2ccco2)cc1 (stereo not drawn)	12.6µM*
N#Cc1cccc(-c2cn3c(n2)N(C(=O)c2cccnc2)CCC3)c1	i
CNC(=O)c1c(NC(=O)Cc2coc3ccc(OC)cc23)sc2c1CCCC2	-19.2%
COc1ccccc1NC(=O)[C@@H]1COCC(=O)N1Cc1ccc(OC)c(OC)c1	36.5%
SMILES	Pf Dd2 growth
CCc1nncn1C1CCN(S(=O)(=O)c2ccc(OC)cc2)CC1	i
CC(=O)N1CC(=O)Nc2ccc(F)cc2C1c1ccccc1 (stereo not drawn)	20.2%
Cc1nc(N2CCC(NC(=O)c3ccc(F)cc3Cl)CC2)cc(C(F)(F)F)n1	i
CCn1c(=O)c2cc(C(=O)NCCCN3CCC(C)CC3)sc2c2ccccc21	i
O=C(NCCc1ccccc1)N1CCCC(Cn2cnc3cccnc32)C1 (stereo not drawn)	i
O=C(Cc1ccccc1F)N1CCC2(CCCCO2)CC1	9.1%
COc1c[nH]c(CN2CCCC(CCc3ccccc3C(F)(F)F)C2)cc1=O (stereo not drawn)	8.91µM*
CCOC(=O)N1CCC(NC(=O)c2ccc3c(c2)N(Cc2cccc(C)c2)C(=O)c2ccccc2S3(=O)=O)CC1	11.2µM*
CCc1nc2c(c(-c3ccc(Cl)cc3)n1)CCN(C(=O)c1ccc(OC)cc1)CC2	i
O=C1CN(C(=O)c2cnc3ccccn3c2=O)CCN1Cc1ccc(F)cc1	-10.2%
C[C@H](O)c1onc(-c2ccc(F)cc2)c1C(=O)NC(C)(C)C	-11.2%[44.1 µM]
CC(=O)N1CCN(C(=O)c2c(C)oc3c2CN(Cc2ccc(F)cc2)CC3)CC1	-1.1%
O=C(NC[C@H]1O[C@@H](CO)[C@@H](O)[C@H]1N1CCN(c2ccc(F)cc2)CC1)c1cccs1	-10.6%
COCCCNc1ncnc2sc3c(c12)CCN(Cc1cccnc1)C3	5.01µM*
O=C(O)Cn1nc(COc2ccc(F)cc2)nc1CN1CCCCCC1=O	-0.5%
CN(C)c1ccc(CN2CC[C@H](c3nc4cc(Cl)ccc4o3)C2)cc1	i
Cc1nn(-c2ccc(C(F)(F)F)cc2)c(C)c1[C@@H]1C=C[C@@H](NC(=O)CCC(=O)O)C1	i
CCNC(=O)N[C@H]1CO[C@H]2[C@@H]1OC[C@H]2OC(=O)Nc1ccc(C(C)=O)cc1	17.0%[44.1 µM]
CCOC(=O)C1(Cc2cccc(OC)c2)CCNCC1	5.01µM*
CN(C(=O)c1cc2ccccc2s1)C1CCCN(C2Cc3ccccc3C2)C1 (stereo not drawn)	i
COc1ccc(CNC(=O)C(=O)Nc2cccc(C)c2C)cc1	28.7%
CCN(CC)CC(=O)N1CCC(C(=O)Nc2ccc(-c3nc4ccccc4o3)cc2)CC1	10µM*
CC(C)Cc1cc(C(=O)N2CCCC(c3ccc(C(=O)O)cc3)C2)nc(=O)[nH]1 (stereo not drawn)	-18.7%
COc1cccc(-n2c(=O)c3c4c(sc3n(Cc3ccc(F)cc3Cl)c2=O)CCCC4)c1	12.7%
COc1cc(NC(=O)c2cc(C)nc3c2c(C)nn3-c2ccccc2Cl)cc(OC)c1	-28.2%
SMILES	Pf Dd2 growth
CC1=C[C@@H](CNC(=O)C2CCCCC2)[C@H](C(C)C)C[C@H]1CC(=O)NCc1cccnc1	-22.0%[44.1 µM]
COCC(=O)N[C@@H]1C=C[C@@H](c2c(C)nn(-c3ccc(C(C)(C)C)cc3)c2C)C1	-14.4%[44.1 µM]
Cc1cc(OCC(=O)c2ccc3c(c2)N(CC(=O)NCC2CCCO2)C(=O)CO3)ccc1C(C)C (stereo not drawn)	i
CN(C)C(=O)c1n[nH]c2c1CN(C(=O)CCc1ccccc1)CC2	-21.8%
CCOc1ccc2c(c1)c(=O)c(C(=O)c1ccc3c(c1)OCO3)cn2Cc1ccc(F)cc1	-26.4%
CC1=NOC2(CCN(Cc3ccc(F)cc3)CC2)C1	i
COc1ccc(CNC(=O)Cn2c(N3CCc4ccccc4C3)nc(C)cc2=O)cc1	8.91µM*
O=C1NC(=NC2CCCC2)C2(CCCN([S+](=O)([O-])c3cccs3)C2)N1c1cccnc1 (stereo not drawn)	-2.4%
COc1ccccc1CN1CCc2ncc(C(=O)NCCC(C)C)n2CC1	-26.1%[44.1 µM]
Cc1oc2c(c1C(=O)N(C)C)CN(C(=O)CCc1ccccc1)CC2	6.31µM*
COc1ccc(OCC(=O)N2CCN(C(=O)c3cccc(OC)c3OC)CC2)cc1	-0.8%
COc1ccc(-c2nc(C3CC3)nc3c2CCN(CC2CCCCC2)CC3)cc1	i
CC(=O)N1CCC2(CC1)OC(=O)N(Cc1ccccc1F)C2(C)c1ccccc1 (stereo not drawn)	i
O=C1NC(=NC2CCCC2)C2(CCCN([S+](=O)([O-])c3ccccc3)C2)N1c1cc(F)cc(F)c1 (stereo not drawn)	-20.1%
CC(C)(C)NC(=O)N1CCC(Oc2ncccc2C(=O)N2CCOCC2)C1 (stereo not drawn)	i
COc1ccc(CCNC(=O)c2ccc3c(c2)N(Cc2ccccc2F)C(=O)c2ccccc2S3(=O)=O)cc1OC	i
CCc1ccc(NC(=O)C(=O)NCC(c2cccnc2)N2CCN(C)CC2)cc1 (stereo not drawn)	-15.9%
CCCN(C)C(=O)c1onc(-c2ccc(OC)cc2)c1[C@H](C)O	-13.8%[44.1 µM]
Cc1ccc(CNC(=O)N2CCCC(CN3CCCC3)CC2)cc1 (stereo not drawn)	4.47µM*
